Assay results reported in PubChem BioAssay AID623911 (Vanderbilt High Throughput Screening Facility, 2012).
The whole screen tested about 2,100 compounds, of which about 770 (37%) were called active. Some of the results follow. A number with no mark means an inactive call.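 How the source made its calls: active means by-eye trace score of 1 for enhancers or -1 for inhibitors, so actives lie on both sides (some results past the limit were not filed as active); inactive means score 0, or 3 fluorescent, or 4 baseline rise.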

The compounds below were run against G protein-activated inward rectifier potassium channel 2 (Homo sapiens) + G protein-activated inward rectifier potassium channel 1 (Homo sapiens) (UniProt P48051+P48549) (assay: GIRK1/2 thallium flux modulators, retest, confirmation, cell-based, HEK293 rmGlu8/hGIRK1/2, FluoZin-2 (AID 623911)). Conditions: HEK293 rmGlu8/hGIRK1/2, thallium flux FluoZin-2; actives lie on both sides; glutamate co-added at its EC20 level.
G protein-activated inward rectifier potassium channel 2 (Homo sapiens) + G protein-activated inward rectifier potassium channel 1 (Homo sapiens), sequence (P48051 whole entry, looked up): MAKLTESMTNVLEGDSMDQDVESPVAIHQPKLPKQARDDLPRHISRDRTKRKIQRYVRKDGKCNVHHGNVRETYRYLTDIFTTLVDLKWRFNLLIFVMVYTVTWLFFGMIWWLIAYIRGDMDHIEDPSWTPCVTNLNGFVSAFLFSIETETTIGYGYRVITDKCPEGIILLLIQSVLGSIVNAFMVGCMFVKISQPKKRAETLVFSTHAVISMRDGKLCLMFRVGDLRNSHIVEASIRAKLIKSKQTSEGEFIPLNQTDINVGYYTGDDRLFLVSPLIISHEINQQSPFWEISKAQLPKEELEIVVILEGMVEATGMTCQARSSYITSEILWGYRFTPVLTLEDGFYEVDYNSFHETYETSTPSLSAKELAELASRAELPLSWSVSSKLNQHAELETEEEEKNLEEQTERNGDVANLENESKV
G protein-activated inward rectifier potassium channel 2 (Homo sapiens) + G protein-activated inward rectifier potassium channel 1 (Homo sapiens), sequence (P48549 whole entry, looked up): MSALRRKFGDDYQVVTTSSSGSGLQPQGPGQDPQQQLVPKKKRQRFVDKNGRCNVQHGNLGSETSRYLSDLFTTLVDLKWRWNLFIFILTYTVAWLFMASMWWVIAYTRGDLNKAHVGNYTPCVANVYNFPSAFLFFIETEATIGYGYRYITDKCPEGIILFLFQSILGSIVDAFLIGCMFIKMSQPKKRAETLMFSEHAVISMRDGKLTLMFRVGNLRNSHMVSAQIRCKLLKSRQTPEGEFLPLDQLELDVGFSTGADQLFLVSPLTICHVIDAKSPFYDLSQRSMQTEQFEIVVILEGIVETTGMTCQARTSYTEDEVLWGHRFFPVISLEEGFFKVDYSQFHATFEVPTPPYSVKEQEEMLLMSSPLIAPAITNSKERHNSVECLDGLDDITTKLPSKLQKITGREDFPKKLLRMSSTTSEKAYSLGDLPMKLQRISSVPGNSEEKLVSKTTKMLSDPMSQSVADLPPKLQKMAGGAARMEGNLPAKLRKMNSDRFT
`O=C(Cn1nc(Cc2ccncc2)c2ccccc2c1=O)N1CCN(C(=O)c2ccco2)CC1` was tested, and the manual score was 0.
`O=C(NC(=S)Nc1ccccc1N1CCCC1)c1ccc([N+](=O)[O-])cc1` was tested, and the manual score was 1 (active).
`CC(NC(=O)c1ccccc1NC(=O)CSc1nnnn1C)c1ccccc1` (centres undefined) was tested, and the manual score was 0.
For `O=C(c1ccc(CS(=O)(=O)c2ccc(Br)cc2)o1)N1CCN(c2ncccn2)CC1`, the manual score was 0.
`CCCc1cc(-c2n[nH]c(=S)n2C(C)c2ccccc2)cs1` (centres undefined) was tested, and the manual score was 0.
For `C=CCNC(=S)Nc1sc2c(c1C(=O)OCC)CC(C)(CC)OC2` (centres undefined), the manual score was 1 (active).
`COc1cccc(-c2nnc(Nc3nc4c(F)cccc4s3)o2)c1` was tested, and the manual score was 1 (active).
Work on `O=C(CCc1nc(-c2ccccc2F)no1)NCCN1CCN(Cc2ccccc2)CC1` yielded a manual score of 0.
`CC(C)Cn1cnc2sc3c(c2c1=N)CCCC3` was tested, and the manual score was -1 (active).
In the case of `Cc1cccc(CSc2cccc3cccnc23)c1`, the manual score is reported as 0.
`O=c1[nH]c2ccc(Cl)cc2c(=O)n1Cc1ccco1` gave a manual score of 0.
`Nn1c(SC/C=C/c2ccccc2)nnc1-c1ccccn1` gave a manual score of 0.
`O=C(c1ccco1)N1CCN(c2ncnc3scc(-c4cccs4)c23)CC1` was tested, and the manual score was -1 (active).
In the case of `COc1ccc(C(=O)NC(=S)NNC(=O)CCc2ccccc2)cc1`, the manual score is reported as 1 (active).
`CCCCCNC(=O)c1ccc2c(=O)[nH]c3c(C(=O)NCC4CCCO4)sc(=S)n3c2c1` (centres undefined) was tested, and the manual score was 0.
`CCOC(=O)c1[nH]c(C)c(C(=O)NC2CCCCC2)c1C` showed a manual score of 0.
With `CCNC(=S)Nc1nc2c(cc1C(=O)OCC)CCCC2` the manual score was 1 (active).
With `S=C(Nc1cccc(Cl)c1)Nc1cccc2cnccc12` the manual score was 1 (active).
`Nc1nc2n(n1)C(c1cccs1)CC(c1ccc(F)cc1)N2` (centres undefined) gave a manual score of 0.
With `O=C(NC(=S)N(CCc1ccccc1)CCc1ccccc1)c1ccco1` the manual score was 1 (active).
`O=c1c2c(nc3c(-c4cccc(Br)c4)c[nH]n13)CCCC2` showed a manual score of 0.
For `Cc1cccc(C(=O)NC(=S)Nc2ccccc2C(F)(F)F)c1`, the manual score was 0.
With `Cc1nn(CC(=O)Nc2ccc(Cl)c(S(=O)(=O)N(C)C)c2)c(C)c1[N+](=O)[O-]` the manual score was 1 (active).
`CCOC(=O)Cn1c(=N)n(CCOc2cccc(C)c2)c2ccccc21` was tested, and the manual score was -1 (active).
`CCCc1nc2scc(-c3ccccc3)c2c(=O)n1N` was tested, and the manual score was 0.
`COc1ccc(CCC(=O)NCc2cnn(C)c2)cc1` showed a manual score of 0.
`CC(C)CNC(=S)NC(=O)c1ccc(Cl)cc1Cl` was tested, and the manual score was 1 (active).
`CCCN(CC1CC1)C(=S)Nc1ccc(Oc2ccccc2)cc1` was tested, and the manual score was 1 (active).
In the case of `CCCCn1c(CN(Cc2ccccc2)Cc2ccccc2)nc2c1c(=O)n(C)c(=O)n2C`, the manual score is reported as -1 (active).
For `CCCOc1cccc(-c2cc(-c3n[nH]c(=S)n3CC)c3ccccc3n2)c1`, the manual score was 0.
For `CS(=O)(=O)c1ccc2nc(NC(=O)Nc3ccc(Cl)c(Cl)c3)sc2c1`, the manual score was 0.
`CC1=NN(C(N)=S)C(=O)C1N=Nc1ccc(C)cc1C` (centres undefined) was tested, and the manual score was 0.5.
`Cc1sc2nc(C3CC3)nc(SCC(=O)N3CC(=O)Nc4ccccc43)c2c1C` gave a manual score of 0.
With `CCOc1ccc(-c2nc(-c3ccncc3)no2)cc1OCC` the manual score was 0.5.
In the case of `COc1ccc(S(=O)(=O)N(CCc2ccccc2)CC(=O)O)cc1`, the manual score is reported as 0.
`CCn1c(NC(=O)Nc2cccc(C)c2C)cc2sccc21` showed a manual score of 0.
`CC1=NCCN1S(=O)(=O)c1cc(Cl)ccc1Cl` was tested, and the manual score was 0.
With `CCOC(=S)NC(=O)c1sc2ccccc2c1Cl` the manual score was 1 (active).
For `COc1ccc(-n2c(=O)[nH]cc(C(=O)Nc3ccc(NC(C)=O)cc3)c2=O)cc1`, the manual score was 0.
In the case of `O=C(NNC(=O)c1cc(-c2ccccc2)n(-c2ccccc2)n1)c1cccc([N+](=O)[O-])c1`, the manual score is reported as 0.
With `Cn1c(CNc2nc3ccccc3n2CCN2CCCCC2)nc2ccccc21` the manual score was -1 (active).
With `Cc1ccc(-c2csc3nc[nH]c(=S)c23)cc1C` the manual score was 1 (active).
Work on `CCc1sc(NC(=O)CN2CCOCC2)nc1-c1ccccc1` yielded a manual score of 0.
In the case of `S=C(Nc1ccc(Cl)cc1)c1nc2ccccc2[nH]1`, the manual score is reported as 1 (active).
`COc1ccccc1OCC(=O)Nc1sc2c(c1C(=O)NCC1CCCO1)CCC2` (centres undefined) showed a manual score of 0.
`CCc1cccc(CC)c1-n1c(SCC(=O)N2CCc3ccccc3C2)nnc1-c1cccnc1` was tested, and the manual score was -1 (active).
`CSC1=N/C(=C\c2ccc(Br)o2)C(=O)S1` was tested, and the manual score was 0.
In the case of `C=CCNC(=S)Nc1nc2c(cc1C(=O)OCC)CCCC2`, the manual score is reported as 1 (active).
`N[C@@H](Cc1ccccc1)c1nnc(SCc2ccccc2F)o1` showed a manual score of 0.
In the case of `Cc1ccc(C(=O)CC(=O)c2cc(Cl)ccc2O)cc1`, the manual score is reported as 0.
Compound `Cc1cccc(NC(=S)NC(=O)c2cc(-c3ccccc3)nc3ccccc23)c1` has a manual score of 0.
Work on `COc1c2occc2c(OC)c2c(=O)cc(C(F)(F)F)oc12` yielded a manual score of 0.
For `O=C(NC(=S)NNC(=O)c1cccs1)c1ccc(Br)o1`, the manual score was 1 (active).
With `O=C(NC(=S)Nc1nc2c(s1)CCCC2)c1ccccc1` the manual score was 0.
In the case of `C=CCOc1cccc(C2/C(=C(/O)c3ccc(C)cc3)C(=O)C(=O)N2CCN2CCOCC2)c1` (centres undefined), the manual score is reported as 0.
In the case of `O=c1sc(N2CCN(c3ccccc3F)CC2)nc2ccsc12`, the manual score is reported as 0.
With `O=C(NC(=S)Nc1nc2c(s1)CCCC2)c1ccc(C(=O)c2ccccc2)cc1` the manual score was 0.
For `CC(C)N(Cc1nc(-c2ccccc2)no1)C(=O)CSc1ccccc1`, the manual score was 0.
In the case of `CCOC(=O)c1cccc(-n2c(C)cc(C=O)c2C)c1`, the manual score is reported as 0.
In the case of `CCCCc1cc(=O)oc2cc(C)cc(O)c12`, the manual score is reported as -1 (active).
Compound `C/C(=N/NC(=O)c1ccncc1)c1cc2ccc(O)cc2oc1=O` has a manual score of 0.
In the case of `CC(C)(C)C1CCc2c(C(=O)N/N=C/c3cccs3)csc2C1` (centres undefined), the manual score is reported as 0.
`Cc1ccc2oc(-c3cccc(NC(=S)NC(=O)c4cccs4)c3)nc2c1` gave a manual score of 0.
`CCc1cc2cccc(C)c2nc1SCC(=O)c1ccc(NC(C)=O)cc1` gave a manual score of 0.
`CC1CCCC(NC(=S)NC(=O)c2ccccc2Br)C1C` (centres undefined) was tested, and the manual score was 0.
With `Cc1cnc(NC(=O)COc2ccccc2Cl)s1` the manual score was 0.
For `O=C(/C=C/c1ccccc1)C1C(=O)c2ccccc2C1=O`, the manual score was 1 (active).
`O=[n+]1c2c(n([O-])c3cc(F)c(N4CCCC4)cc31)CCCC2` was tested, and the manual score was 3.
For `CN(CCC#N)C(=O)CSc1ncnc2sc(-c3ccccc3)cc12`, the manual score was 0.
